The source of these data is PMC7862700, “An all-to-all approach to the identification of sequence-specific readers for epigenetic DNA modifications on cytosine”.

Common to all, as to experiment: DAPPL (digital affinity profiling via proximity ligation, sequencing); 10 mM Tris-HCl pH 7.5, 50 mM NaCl, 1 mM DTT, 4% glycerol, room temperature, 30 min; GST-TFs on glutathione beads, 16-mer random dsDNA library, 0.1% formaldehyde crosslink after washing; high values mean tight binding
One assay deals with T1, FEV (Homo sapiens, UniProt Q99581 1-238).
T1 sequence: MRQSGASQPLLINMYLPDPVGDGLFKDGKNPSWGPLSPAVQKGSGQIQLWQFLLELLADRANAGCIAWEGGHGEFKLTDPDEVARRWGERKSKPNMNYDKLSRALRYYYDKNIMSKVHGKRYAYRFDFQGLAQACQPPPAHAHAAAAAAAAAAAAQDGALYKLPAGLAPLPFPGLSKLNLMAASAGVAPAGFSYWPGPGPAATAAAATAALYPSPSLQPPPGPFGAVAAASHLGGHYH
The settings on record: protein: recombinant; tags: N-terminal GST; dsDNA, one strand shown. In short, it runs like this:
(§1)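 Human transcription factors were made in yeast as GST fusions, captured on glutathione beads and barcoded with DNA. With a tag-only sample included, the pool was incubated with 200 nmole of a random double-stranded 16-mer DNA library in Tris/NaCl/DTT/glycerol buffer at room temperature for 30 min, then crosslinked with 0.1% formaldehyde after washing, ligated by proximity, amplified and sequenced. For binding signal, each hexamer's read frequency for a factor is divided by its frequency for the tag-only sample.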

The target of another assay is ETV5 (Homo sapiens, UniProt P41161 1-510). The settings on record: protein: recombinant; tags: N-terminal GST; dsDNA, one strand shown. In short, it runs like this: as §1
ETV5, sequence (P41161 whole entry): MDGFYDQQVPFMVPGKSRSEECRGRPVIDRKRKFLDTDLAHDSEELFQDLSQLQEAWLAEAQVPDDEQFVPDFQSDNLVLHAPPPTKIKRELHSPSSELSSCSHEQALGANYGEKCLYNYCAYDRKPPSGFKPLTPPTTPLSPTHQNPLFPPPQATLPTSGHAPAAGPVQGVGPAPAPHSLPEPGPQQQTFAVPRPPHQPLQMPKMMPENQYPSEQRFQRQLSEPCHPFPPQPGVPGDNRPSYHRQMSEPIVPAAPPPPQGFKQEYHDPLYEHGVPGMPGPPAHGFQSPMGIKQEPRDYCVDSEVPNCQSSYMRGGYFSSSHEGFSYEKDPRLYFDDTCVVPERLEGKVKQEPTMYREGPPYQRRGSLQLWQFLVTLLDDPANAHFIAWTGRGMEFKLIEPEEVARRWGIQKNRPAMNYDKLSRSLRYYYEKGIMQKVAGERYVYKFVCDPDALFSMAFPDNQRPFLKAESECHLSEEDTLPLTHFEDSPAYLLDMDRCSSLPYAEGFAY
In a further assay the target is HSF1 (Homo sapiens, UniProt Q00613 1-529). The settings on record: protein: recombinant; tags: N-terminal GST; chain copies: 3; dsDNA, one strand shown. A digest of the protocol: as §1
HSF1, sequence (Q00613 whole entry): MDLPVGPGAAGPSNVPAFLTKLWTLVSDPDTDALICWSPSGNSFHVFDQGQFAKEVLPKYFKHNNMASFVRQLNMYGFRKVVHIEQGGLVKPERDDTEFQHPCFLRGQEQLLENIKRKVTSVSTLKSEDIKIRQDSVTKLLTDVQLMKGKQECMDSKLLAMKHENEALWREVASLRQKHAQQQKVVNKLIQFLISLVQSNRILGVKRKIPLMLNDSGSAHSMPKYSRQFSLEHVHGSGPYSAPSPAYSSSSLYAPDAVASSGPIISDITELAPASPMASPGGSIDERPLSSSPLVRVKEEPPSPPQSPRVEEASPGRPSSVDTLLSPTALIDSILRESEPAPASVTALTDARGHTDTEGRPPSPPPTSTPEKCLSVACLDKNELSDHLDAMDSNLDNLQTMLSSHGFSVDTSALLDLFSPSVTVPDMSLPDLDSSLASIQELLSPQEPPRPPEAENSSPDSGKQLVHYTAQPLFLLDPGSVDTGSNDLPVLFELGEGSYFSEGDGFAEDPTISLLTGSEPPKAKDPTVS
The next assay deals with T2, SPIC (Homo sapiens, UniProt Q8N5J4 1-248).
T2 sequence: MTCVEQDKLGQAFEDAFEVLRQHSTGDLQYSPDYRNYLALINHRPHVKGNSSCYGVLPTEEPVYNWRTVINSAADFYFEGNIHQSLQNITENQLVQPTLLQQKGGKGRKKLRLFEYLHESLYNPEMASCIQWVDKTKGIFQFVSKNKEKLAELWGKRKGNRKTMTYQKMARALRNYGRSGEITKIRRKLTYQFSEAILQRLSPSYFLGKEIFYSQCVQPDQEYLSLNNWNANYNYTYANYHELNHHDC
The conditions noted are these: protein: recombinant; tags: N-terminal GST; dsDNA, one strand shown. In short, it runs like this: as §1

Another assay addresses ELF4 (Homo sapiens, UniProt Q99607 1-663). The conditions noted are these: protein: recombinant; tags: N-terminal GST; dsDNA, one strand shown. A digest of the protocol:
as §1

For a further assay, the target named is T3, ELK4 (Homo sapiens, UniProt P28324-2 1-405).
T3 sequence: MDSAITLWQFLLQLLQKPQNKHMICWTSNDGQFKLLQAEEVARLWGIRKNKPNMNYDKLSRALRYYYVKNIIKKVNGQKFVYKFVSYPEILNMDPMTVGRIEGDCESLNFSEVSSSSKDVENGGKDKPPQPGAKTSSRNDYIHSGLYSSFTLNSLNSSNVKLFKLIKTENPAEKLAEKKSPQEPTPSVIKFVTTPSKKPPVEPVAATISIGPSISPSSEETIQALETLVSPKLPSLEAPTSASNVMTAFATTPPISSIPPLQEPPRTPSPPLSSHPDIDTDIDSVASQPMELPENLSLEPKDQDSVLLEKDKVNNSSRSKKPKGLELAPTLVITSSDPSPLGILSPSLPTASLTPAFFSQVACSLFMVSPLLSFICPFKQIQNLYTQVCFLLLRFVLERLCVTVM
The settings on record: protein: recombinant; tags: N-terminal GST; dsDNA, one strand shown. A digest of the protocol: as §1

The next assay has as its target T4, ETV2 (Homo sapiens, UniProt O00321 1-342).
T4 sequence: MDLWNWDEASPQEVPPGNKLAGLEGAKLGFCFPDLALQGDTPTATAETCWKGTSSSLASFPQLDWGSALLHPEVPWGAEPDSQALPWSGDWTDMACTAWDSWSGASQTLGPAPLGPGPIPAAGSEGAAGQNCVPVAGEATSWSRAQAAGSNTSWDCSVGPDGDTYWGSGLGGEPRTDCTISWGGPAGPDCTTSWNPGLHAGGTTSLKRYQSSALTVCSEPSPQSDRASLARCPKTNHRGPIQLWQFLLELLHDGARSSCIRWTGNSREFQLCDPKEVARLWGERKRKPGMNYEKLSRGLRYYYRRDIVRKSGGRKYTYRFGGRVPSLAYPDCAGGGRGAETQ
The settings on record: protein: recombinant; tags: N-terminal GST; dsDNA, one strand shown. A digest of the protocol:
as §1

For the next assay, the target named is T5, ELF3 (Homo sapiens, UniProt P78545 1-371).
T5 sequence: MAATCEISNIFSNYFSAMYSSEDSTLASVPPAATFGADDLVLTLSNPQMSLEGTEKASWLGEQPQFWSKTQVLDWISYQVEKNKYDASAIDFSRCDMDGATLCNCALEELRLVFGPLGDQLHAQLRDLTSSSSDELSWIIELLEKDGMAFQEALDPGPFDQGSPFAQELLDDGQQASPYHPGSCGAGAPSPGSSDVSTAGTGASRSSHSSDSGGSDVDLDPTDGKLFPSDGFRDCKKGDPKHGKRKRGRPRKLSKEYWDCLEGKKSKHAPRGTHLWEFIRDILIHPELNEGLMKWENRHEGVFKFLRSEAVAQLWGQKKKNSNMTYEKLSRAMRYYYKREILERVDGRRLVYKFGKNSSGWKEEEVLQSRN
The conditions noted are these: protein: recombinant; tags: N-terminal GST; dsDNA, one strand shown. In short, it runs like this: as §1

The target in the next assay is CRX (Homo sapiens, UniProt O43186 1-299). The conditions noted are these: protein: recombinant; tags: N-terminal GST; dsDNA, one strand shown. In short, it runs like this:
as §1

For the next assay, the target named is ETV1 (Homo sapiens, UniProt P50549 1-477). The settings on record: protein: recombinant; tags: N-terminal GST; dsDNA, one strand shown. In short, it runs like this:
as §1

For a further assay, the target named is T6, ERF (Homo sapiens, UniProt P50548 1-548).
T6 sequence: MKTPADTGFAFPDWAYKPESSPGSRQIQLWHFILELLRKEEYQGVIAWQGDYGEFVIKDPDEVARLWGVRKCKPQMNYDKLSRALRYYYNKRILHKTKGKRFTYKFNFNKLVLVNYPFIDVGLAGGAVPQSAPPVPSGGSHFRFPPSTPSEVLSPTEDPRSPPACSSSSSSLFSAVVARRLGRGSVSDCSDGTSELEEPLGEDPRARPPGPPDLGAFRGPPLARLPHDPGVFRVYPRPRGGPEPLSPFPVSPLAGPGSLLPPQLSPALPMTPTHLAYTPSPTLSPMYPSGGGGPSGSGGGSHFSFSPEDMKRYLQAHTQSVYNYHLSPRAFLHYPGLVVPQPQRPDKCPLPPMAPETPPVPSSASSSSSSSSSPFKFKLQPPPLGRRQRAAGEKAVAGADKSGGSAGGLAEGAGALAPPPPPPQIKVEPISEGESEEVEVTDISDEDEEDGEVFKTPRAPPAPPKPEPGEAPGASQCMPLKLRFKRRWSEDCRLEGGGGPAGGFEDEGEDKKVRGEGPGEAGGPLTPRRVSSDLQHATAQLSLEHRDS
The settings on record: protein: recombinant; tags: N-terminal GST; dsDNA, one strand shown. In short, it runs like this:
as §1

A further assay addresses T7, ETV3L (Homo sapiens, UniProt Q6ZN32 1-361).
T7 sequence: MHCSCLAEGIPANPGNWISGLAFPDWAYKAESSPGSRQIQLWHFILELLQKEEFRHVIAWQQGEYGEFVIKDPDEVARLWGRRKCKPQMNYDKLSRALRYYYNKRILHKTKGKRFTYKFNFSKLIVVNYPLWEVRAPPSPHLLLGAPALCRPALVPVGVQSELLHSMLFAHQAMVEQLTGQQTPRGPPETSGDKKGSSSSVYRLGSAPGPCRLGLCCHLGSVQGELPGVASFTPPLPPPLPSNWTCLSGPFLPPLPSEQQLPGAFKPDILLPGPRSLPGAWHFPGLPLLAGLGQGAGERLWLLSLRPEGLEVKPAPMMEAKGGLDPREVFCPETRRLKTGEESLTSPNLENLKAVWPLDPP
The conditions noted are these: protein: recombinant; tags: N-terminal GST; dsDNA, one strand shown. A digest of the protocol: as §1

For another assay, the target named is T8, ETS2 (Homo sapiens, UniProt P15036 1-469).
T8 sequence: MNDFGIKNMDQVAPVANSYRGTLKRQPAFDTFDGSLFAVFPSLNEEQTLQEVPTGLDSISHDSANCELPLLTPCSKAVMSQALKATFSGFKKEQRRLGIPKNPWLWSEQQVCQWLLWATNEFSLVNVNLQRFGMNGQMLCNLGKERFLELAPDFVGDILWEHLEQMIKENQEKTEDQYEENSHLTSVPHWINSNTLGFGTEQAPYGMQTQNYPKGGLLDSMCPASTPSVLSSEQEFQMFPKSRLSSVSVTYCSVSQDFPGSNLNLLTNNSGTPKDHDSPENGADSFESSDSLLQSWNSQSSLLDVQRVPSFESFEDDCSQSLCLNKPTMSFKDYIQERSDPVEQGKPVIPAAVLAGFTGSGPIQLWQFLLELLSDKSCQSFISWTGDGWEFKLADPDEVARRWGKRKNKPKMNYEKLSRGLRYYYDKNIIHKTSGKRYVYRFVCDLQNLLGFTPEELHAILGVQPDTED
The settings on record: protein: recombinant; tags: N-terminal GST; dsDNA, one strand shown. A digest of the protocol: as §1

The target of another assay is T9, SPDEF (Homo sapiens, UniProt O95238 1-335).
T9 sequence: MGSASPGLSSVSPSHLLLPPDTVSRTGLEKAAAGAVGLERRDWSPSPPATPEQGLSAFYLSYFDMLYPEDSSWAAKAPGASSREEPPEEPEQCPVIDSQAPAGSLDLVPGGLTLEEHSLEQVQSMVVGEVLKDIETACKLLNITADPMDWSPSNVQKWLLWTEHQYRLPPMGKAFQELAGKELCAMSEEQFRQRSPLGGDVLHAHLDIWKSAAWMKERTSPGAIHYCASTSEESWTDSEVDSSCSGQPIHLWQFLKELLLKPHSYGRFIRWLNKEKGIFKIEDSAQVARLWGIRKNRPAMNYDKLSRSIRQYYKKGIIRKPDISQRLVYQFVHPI
The settings on record: protein: recombinant; tags: N-terminal GST; dsDNA, one strand shown. In short, it runs like this:
as §1

The target of a further assay is T10, ETV7 (Homo sapiens, UniProt Q9Y603 1-341).
T10 sequence: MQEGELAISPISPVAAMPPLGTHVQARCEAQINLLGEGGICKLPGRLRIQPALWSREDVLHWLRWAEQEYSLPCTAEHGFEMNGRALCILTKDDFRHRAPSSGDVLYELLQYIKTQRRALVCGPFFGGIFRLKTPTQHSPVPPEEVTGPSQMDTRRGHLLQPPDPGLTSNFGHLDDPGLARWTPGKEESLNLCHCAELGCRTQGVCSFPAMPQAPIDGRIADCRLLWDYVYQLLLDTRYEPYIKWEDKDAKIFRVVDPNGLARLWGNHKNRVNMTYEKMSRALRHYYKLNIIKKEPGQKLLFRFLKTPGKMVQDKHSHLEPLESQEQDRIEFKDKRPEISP
The conditions noted are these: protein: recombinant; tags: N-terminal GST; dsDNA, one strand shown. In short, it runs like this:
as §1

For a further assay, the target named is T11, ELF5 (Homo sapiens, UniProt Q9UKW6-2 1-255).
T11 sequence: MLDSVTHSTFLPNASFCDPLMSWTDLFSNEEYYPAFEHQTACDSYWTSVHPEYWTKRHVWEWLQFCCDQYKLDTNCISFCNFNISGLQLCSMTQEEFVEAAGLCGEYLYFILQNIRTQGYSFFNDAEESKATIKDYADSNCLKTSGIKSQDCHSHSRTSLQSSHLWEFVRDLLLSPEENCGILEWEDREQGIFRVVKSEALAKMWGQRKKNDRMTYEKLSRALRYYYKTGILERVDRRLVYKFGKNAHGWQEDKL
The conditions noted are these: protein: recombinant; tags: N-terminal GST; dsDNA, one strand shown. A digest of the protocol: as §1

Another assay addresses T12, ETV3 (Homo sapiens, UniProt P41162-2 1-143).
T12 sequence: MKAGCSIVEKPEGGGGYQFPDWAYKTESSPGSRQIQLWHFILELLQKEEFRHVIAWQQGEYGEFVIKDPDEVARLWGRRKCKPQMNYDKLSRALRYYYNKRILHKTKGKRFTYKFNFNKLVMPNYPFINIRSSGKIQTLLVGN
The conditions noted are these: protein: recombinant; tags: N-terminal GST; dsDNA, one strand shown. In short, it runs like this: as §1

In a further assay the target is ETV6 (Homo sapiens, UniProt P41212 1-452). The conditions noted are these: protein: recombinant; tags: N-terminal GST; dsDNA, one strand shown. A digest of the protocol:
as §1

ETV6, sequence (P41212 whole entry): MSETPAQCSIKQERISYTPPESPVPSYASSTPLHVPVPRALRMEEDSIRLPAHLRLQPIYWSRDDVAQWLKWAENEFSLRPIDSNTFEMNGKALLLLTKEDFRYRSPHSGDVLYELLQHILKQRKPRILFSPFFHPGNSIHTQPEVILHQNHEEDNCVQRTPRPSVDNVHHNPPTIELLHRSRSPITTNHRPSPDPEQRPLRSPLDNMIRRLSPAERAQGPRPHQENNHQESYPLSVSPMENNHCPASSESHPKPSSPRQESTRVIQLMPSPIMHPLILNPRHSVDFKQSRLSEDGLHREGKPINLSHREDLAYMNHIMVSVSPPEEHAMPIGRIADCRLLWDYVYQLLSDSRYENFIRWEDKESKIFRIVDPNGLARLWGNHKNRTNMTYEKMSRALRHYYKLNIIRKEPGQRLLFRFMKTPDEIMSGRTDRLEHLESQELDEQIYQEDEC
CRX, sequence (O43186 whole entry): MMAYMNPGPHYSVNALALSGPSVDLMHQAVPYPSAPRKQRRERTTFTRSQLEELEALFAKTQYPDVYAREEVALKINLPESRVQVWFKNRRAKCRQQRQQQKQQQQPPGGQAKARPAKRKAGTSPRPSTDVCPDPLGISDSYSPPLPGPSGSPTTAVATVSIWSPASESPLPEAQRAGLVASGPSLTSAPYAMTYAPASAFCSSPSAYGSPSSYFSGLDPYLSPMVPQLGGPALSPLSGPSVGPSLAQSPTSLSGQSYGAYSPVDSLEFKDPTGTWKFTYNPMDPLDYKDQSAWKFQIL
ELF4, sequence (Q99607 whole entry): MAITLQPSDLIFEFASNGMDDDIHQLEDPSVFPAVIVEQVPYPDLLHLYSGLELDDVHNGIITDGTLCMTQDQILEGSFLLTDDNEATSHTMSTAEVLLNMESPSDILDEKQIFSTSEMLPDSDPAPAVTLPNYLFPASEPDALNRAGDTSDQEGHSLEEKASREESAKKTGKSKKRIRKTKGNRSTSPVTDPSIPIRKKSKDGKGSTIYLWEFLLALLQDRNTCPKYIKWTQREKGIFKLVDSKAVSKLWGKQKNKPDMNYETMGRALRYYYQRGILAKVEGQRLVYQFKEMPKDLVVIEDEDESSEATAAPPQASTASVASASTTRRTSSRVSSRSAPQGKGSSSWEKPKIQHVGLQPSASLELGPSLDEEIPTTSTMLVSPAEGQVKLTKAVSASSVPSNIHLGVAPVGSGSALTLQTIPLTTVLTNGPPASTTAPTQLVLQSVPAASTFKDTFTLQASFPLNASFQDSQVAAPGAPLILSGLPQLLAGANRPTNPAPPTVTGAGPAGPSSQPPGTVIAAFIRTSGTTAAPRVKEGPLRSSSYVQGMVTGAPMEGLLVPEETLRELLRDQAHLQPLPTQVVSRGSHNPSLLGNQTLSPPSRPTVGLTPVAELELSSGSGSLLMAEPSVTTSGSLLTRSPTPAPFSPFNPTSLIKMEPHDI
ETV1, sequence (P50549 whole entry): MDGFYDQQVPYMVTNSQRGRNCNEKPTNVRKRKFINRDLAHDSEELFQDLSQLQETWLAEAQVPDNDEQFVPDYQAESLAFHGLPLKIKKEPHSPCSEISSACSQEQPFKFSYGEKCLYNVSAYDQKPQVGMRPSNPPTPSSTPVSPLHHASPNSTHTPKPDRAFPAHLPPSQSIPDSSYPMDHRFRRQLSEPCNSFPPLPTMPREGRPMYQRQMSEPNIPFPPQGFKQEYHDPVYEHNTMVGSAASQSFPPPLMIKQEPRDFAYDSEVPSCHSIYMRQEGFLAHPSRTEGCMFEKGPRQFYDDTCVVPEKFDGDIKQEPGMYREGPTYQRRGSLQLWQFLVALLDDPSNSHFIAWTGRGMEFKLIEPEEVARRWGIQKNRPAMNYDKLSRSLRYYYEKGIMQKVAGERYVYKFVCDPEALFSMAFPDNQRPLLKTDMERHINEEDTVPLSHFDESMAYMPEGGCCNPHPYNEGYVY

TTCGTA: the binding signal with FEV is 1.3 fold enrichment (6-mer frequency, TF over GST control); in the assay with ETV5 it was 1.42 fold enrichment (6-mer frequency, TF over GST control); in the assay with HSF1 it was 1.33 fold enrichment (6-mer frequency, TF over GST control); with SPIC, 1.42 fold enrichment (6-mer frequency, TF over GST control); in the assay with ELF4 it was 1.39 fold enrichment (6-mer frequency, TF over GST control); in the assay with ELK4, 1.21 fold enrichment (6-mer frequency, TF over GST control). Besides, the binding signal was 1.37 fold enrichment (6-mer frequency, TF over GST control) in the assay with ETV2; 1.53 fold enrichment (6-mer frequency, TF over GST control) with ELF3; 1.52 fold enrichment (6-mer frequency, TF over GST control) in the assay with CRX; 1.25 fold enrichment (6-mer frequency, TF over GST control) in the assay with ETV1; 1.39 fold enrichment (6-mer frequency, TF over GST control) with ERF; 1.35 fold enrichment (6-mer frequency, TF over GST control) with ETV3L. Further, the binding signal is 1.36 fold enrichment (6-mer frequency, TF over GST control) in the assay with ETS2; 1.21 fold enrichment (6-mer frequency, TF over GST control) with SPDEF; 1.4 fold enrichment (6-mer frequency, TF over GST control) in the assay with ETV7; 1.3 fold enrichment (6-mer frequency, TF over GST control) with ELF5; 1.44 fold enrichment (6-mer frequency, TF over GST control) with ETV3; 1.3 fold enrichment (6-mer frequency, TF over GST control) with ETV6.
